The record followed here is PubChem BioAssay AID1952 (The Scripps Research Institute Molecular Screening Center, 2009).

Among all 2,400 compounds or so, about 1,200 (50%) were called active. The set was probably picked from earlier hits. A selection follows. A number with no mark means an inactive call. No stated cut-off is given here; in the data, active means inhibition above about 24%; inactive means the rest.

The target in the experiment is Neuropeptides B/W receptor type 1 (Homo sapiens) (UniProt P48145). Kind of experiment: blockers of human NPBW1 receptor – cell-based, fluorescence, single concentration, confirmation (AID 1952).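 Further: stimulated with the GPR7 agonist NPW; 0% = agonist plus vehicle and 100% = vehicle alone without agonist.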 The settings on record: GPR7-expressing cells, calcium fluorescence antagonist mode; at 4.4 µM; stronger effect = higher value.
Chain of Neuropeptides B/W receptor type 1 (Homo sapiens) (P48145 whole entry, looked up): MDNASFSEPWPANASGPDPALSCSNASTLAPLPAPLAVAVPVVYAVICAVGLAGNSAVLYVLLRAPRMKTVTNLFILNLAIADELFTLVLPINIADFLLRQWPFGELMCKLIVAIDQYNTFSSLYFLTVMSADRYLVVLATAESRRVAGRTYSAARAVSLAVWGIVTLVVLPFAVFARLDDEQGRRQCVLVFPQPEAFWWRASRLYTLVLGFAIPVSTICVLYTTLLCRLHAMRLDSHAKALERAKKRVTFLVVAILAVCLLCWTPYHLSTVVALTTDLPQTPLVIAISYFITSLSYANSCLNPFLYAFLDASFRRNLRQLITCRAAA
Usually inhibition stands for the change of the read-out against control, counted positive when it falls. In the case of `CCCCCCCCCCOC(=O)Cn1c(COc2cccc(OC)c2)[n+](C)c2ccccc21`, the inhibition is 78.9% (active). As for `CN(c1cccc(NC(=O)Nc2ccc(Cl)cc2)c1)S(C)(=O)=O`, the inhibition is 31% (active). In the case of `Cc1ccc(NC(=O)CN2CCC3(O)CCCCC3C2c2ccc3c(c2)OCO3)c(C)c1` (stereo not given), the inhibition was 19.6%. Turning to `Cc1ccc(CNC(=O)C2CCN(S(=O)(=O)c3ccc4nc5c(c(C(=O)O)c4c3)CC(C)CC5)CC2)cc1` (stereo not given), the inhibition was 16.8%.

In the case of `Clc1ccc(C2CC(c3cccs3)n3ncnc3N2)cc1Cl` (stereo not given), the inhibition is 31.9% (active). As for `Cc1ccc(O)c(NC(=S)NC(=O)COc2ccc(Br)cc2)c1`, the inhibition was 88.8% (active).

Regarding `Cc1ccc(NC(=O)CN2C(=O)NC(C)(c3ccc(Cl)cc3)C2=O)c(Br)c1` (stereo not given), the inhibition was 18.8%.

In the case of `COc1ccc(NS(=O)(=O)c2ccc(NC(=S)NC(=O)CC(C)C)cc2)cc1`, the inhibition was 35.8% (active). With `CCc1ccc2nc(N(CCCN(C)C)C(=O)c3ccc4c(c3)OCCO4)sc2c1` the figure was 40% (active). With `O=[N+]([O-])/C=C/c1ccc2c(ccn2Cc2ccccc2)c1` the figure was 92.4% (active). As to `CC1CN(C(=O)CCC(=O)NCCCN2CCC(Cc3ccccc3)CC2)c2cc(Cl)ccc2O1` (stereo not given), the inhibition is 49.4% (active). As to `CC(NCc1ccccc1OC1CCCC1)c1ccccc1` (stereo not given), the inhibition was 23.1%. With `CCOC(=O)C1CSC(CC(=O)Nc2ccc(OCC)cc2)C(=O)N1` (stereo not given) the figure was 2.35%. As for `O=C(Nc1ccc2c(c1)OCO2)C1CC(c2c(F)cccc2Cl)=NO1` (stereo not given), the figure is 8.85%; as for `O=[N+]([O-])c1ccc(N(CCO)Cc2ccccc2)c([N+](=O)[O-])c1`, 23.3%; as for `N=c1n(CCc2ccccc2)c2ccccc2n1Cc1ccccc1F`, 36.4% (active).

Take `Cc1ccc(SCc2cc(=O)[nH]c(N3CCCCC3)n2)cc1`: the inhibition was -9.2%. As for `O=C(CSc1nnc(-c2ccco2)o1)NCC(=O)c1ccccc1`, the figure is -14.8%; as for `Oc1cccc(/C=N/Nc2ccc(Cl)nn2)c1O`, 4.11%; as for `CCc1ccc(NC(=O)c2ccc(Cn3cc([N+](=O)[O-])cn3)cc2)cc1`, 29.5% (active). As for `Cc1cccc(-c2nc3ccc(C(=O)NCCN4CCN(C)CC4)cc3nc2-c2cccc(C)c2)c1`, the figure is 41.8% (active). With `Cc1ccccc1Nc1nnc(SCC(=O)c2cc3ccccc3o2)s1` the figure was 3.71%; with `O=C(Nc1ccc2ccccc2c1)Nc1ccc2snnc2c1`, 55.7% (active); with `CS(=O)(=O)N(CC(O)Cn1c2ccccc2c2ccccc21)c1cccc2ccccc12` (stereo not given), 45% (active). As for `CCn1c2ccc(F)cc2c2nnc(SCCN3CCOCC3)nc21`, the inhibition was -14.4%.
